PMC6919601, “Identification of Plasmodium dipeptidyl aminopeptidase allosteric inhibitors by high throughput screening” (PLoS ONE, 2019)
The whole screen tested about 110,000 compounds, of which about 230 (0.21%) showed an effect of 50% or more. What follows is part of a selection rich in strong results, with near analogues and random picks from the rest.

target: DPAP1 (Plasmodium falciparum, UniProt Q8IIJ9); experiment: primary screen, percent inhibition; read by cleavage of a fluorogenic dipeptide substrate; higher = more effect of the substance; design: species or system P. falciparum D10 trophozoite lysates; single well
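Note: 30 min substrate incubation versus DMSO and 10 µM JCP410 controls.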

Chain of DPAP1 (Q8IIJ9 whole entry, looked up): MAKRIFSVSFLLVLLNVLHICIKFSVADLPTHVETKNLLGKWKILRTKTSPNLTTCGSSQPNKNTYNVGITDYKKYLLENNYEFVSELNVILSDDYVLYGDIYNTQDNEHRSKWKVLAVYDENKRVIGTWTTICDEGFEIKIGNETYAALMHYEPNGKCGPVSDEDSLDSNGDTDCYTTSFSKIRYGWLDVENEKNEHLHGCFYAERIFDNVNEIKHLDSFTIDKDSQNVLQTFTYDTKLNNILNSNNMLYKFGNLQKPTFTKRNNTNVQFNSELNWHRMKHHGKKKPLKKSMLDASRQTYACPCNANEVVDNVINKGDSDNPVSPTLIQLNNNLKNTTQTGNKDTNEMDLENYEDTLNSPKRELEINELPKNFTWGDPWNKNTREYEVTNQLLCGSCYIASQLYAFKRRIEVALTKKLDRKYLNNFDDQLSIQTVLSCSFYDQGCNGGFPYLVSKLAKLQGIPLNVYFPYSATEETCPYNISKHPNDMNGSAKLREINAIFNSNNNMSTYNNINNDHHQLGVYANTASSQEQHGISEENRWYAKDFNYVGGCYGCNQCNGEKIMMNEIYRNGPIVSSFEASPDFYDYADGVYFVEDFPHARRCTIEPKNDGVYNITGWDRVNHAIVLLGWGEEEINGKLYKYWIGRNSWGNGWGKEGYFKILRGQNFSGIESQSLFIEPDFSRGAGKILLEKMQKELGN

First: Cc1cc(C)c(C#N)c(SCc2ccccc2)n1
Second: Cc1cc(C)c(C#N)c(SCc2ccccc2F)n1
The “% Inhibition @ 10 uM” value of the first is lower: -0.305% for the first, 40.7% for the second.

Compared with Cc1cc(C)c(C#N)c(SCc2ccccn2)n1, CCc1c(C#N)c(SC)nc(C)c1C(=O)Nc1ccccc1 is lower in “% Inhibition @ 10 uM” value: 66.4% for the first, 1.43% for the second.

Compared with CCOC(=O)c1c(NC(=O)/C=C/C(=O)O)sc2c1CCN(Cc1ccccc1)C2, NC(=O)c1c(NC(=O)COc2ccccc2)sc2c1CCCCC2 is higher in “% Inhibition @ 10 uM” value: -1.92% for the first, 1.88% for the second.

Going from Cc1cc(C(F)(F)F)nn1CC(=O)Nc1sc2c(c1C#N)CCCCC2 to Cc1cc(C(F)(F)F)nn1CC(=O)Nc1sc2c(c1C(N)=O)CCCCC2, the “% Inhibition @ 10 uM” value rises from 2.76% to 54.5%.

First: CC(Oc1ccc(F)cc1)C(=O)Nc1sc2c(c1C(N)=O)CCC2 (stereo not drawn)
Second: CC(Oc1cccc(Cl)c1)C(=O)Nc1sc2c(c1C(N)=O)CCCCC2 (stereo not drawn)
The “% Inhibition @ 10 uM” value of the first is lower: 2.44% for the first, 61.2% for the second.

Compared with COc1ccc(CC(=O)Nc2sc3c(c2C(N)=O)CCCCC3)cc1OC, CCOc1ccc(CC(=O)Nc2sc3c(c2C(N)=O)CCCC3)cc1OCC is lower in “% Inhibition @ 10 uM” value: 57% for the first, -13.5% for the second.

Compared with CC1CCc2c(sc(NC(=O)C(C)Oc3cccc(Cl)c3)c2C(N)=O)C1 (stereo not drawn), NC(=O)c1c(NC(=O)COc2ccc(Cl)cc2)sc2c1CCCCC2 is higher in “% Inhibition @ 10 uM” value: 2.45% for the first, 65.1% for the second.

Going from NC(=O)c1c(NC(=O)COc2ccc(Cl)cc2)sc2c1CCCCCC2 to COc1ccc(CC(=O)Nc2sc3c(c2C(N)=O)CCCC3)cc1, the “% Inhibition @ 10 uM” value rises from -4.33% to 2.13%.

Compared with Cc1cc(C(F)(F)F)nn1CC(=O)Nc1sc2c(c1C(N)=O)CCCC2, CCc1nnc(NC(=O)CSc2nc(C(F)(F)F)cc(C)c2C#N)s1 is higher in “% Inhibition @ 10 uM” value: -1.49% for the first, 59.2% for the second.

Compared with Cc1nc2ccccc2c2oc(C(=O)NCc3ccc(F)cc3)cc12, CCn1c(C(=O)NCc2ccccn2)cc2oc3ccccc3c21 is lower in “% Inhibition @ 10 uM” value: 1.62% for the first, -3.96% for the second.

First: CC(=O)c1ccc(OCCOc2ccc(C(C)=O)cc2)cc1
Second: CCOc1ccccc1C(=O)Nc1ccc(C(C)=O)cc1
The “% Inhibition @ 10 uM” value of the first is higher: -6.82% for the first, -7.23% for the second.

Going from CCn1c2ccccc2c2nnc(N3CCC(C)CC3)nc21 to CC1CCN(C(=O)Cn2cnc3c(nnn3Cc3ccccc3F)c2=O)CC1, the “% Inhibition @ 10 uM” value rises from -3.1% to 24%.

Going from Cc1cccc(Cc2c(C)nc3c(C(=O)NCCc4ccccc4)cnn3c2C)c1 to CCN(C(=O)CCc1ccccc1)c1nc(-c2ccccc2)cs1, the “% Inhibition @ 10 uM” value rises from -16.3% to -0.426%.

First: O=C(O)CSC12CC3CC(CC(C3)C1)C2
Second: O=C(c1ccco1)N1CCN(C2CCC(c3ccccc3)CC2)CC1 (stereo not drawn)
The “% Inhibition @ 10 uM” value of the first is lower: -0.415% for the first, -0.274% for the second.

First: O=C1c2ccccc2C(=O)N1c1c(F)c(F)c(C(F)(F)F)c(F)c1F
Second: O=C1c2cccc3cccc(c23)C(=O)N1O
The “% Inhibition @ 10 uM” value of the first is lower: 1.8% for the first, 13.1% for the second.

Compared with CC1=CC2=NC(=O)/C(=C\c3ccc(OCc4ccccc4C)cc3)C(=N)N2O1, Cc1ccccc1N1C(=O)/C(=C\c2c(C)[nH]c3ccccc23)C(=O)NC1=S is higher in “% Inhibition @ 10 uM” value: 3.63% for the first, 4.15% for the second.

Going from COc1ccc(Cl)cc1N(CC(=O)Nc1ccc(C(C)C)cc1)S(C)(=O)=O to CCOC(=O)C1=CN(C)C=C(C(=O)OCC)C1c1ccc(C(C)C)cc1, the “% Inhibition @ 10 uM” value falls from 0.324% to -1.48%.

Going from Nc1nnc(-c2ccc([N+](=O)[O-])cc2)s1 to Cc1cc(-c2ccc([N+](=O)[O-])cc2)nc2ccc3ccccc3c12, the “% Inhibition @ 10 uM” value falls from -0.0369% to -0.239%.

Compared with COc1ccc(C2=CC(c3ccc(F)c(Br)c3)n3nnnc3N2)cc1 (stereo not drawn), Cc1ccc(-c2nc3c4ccccc4nc(S)n3n2)cc1 is lower in “% Inhibition @ 10 uM” value: 1.73% for the first, -7.62% for the second.

Compared with CC(=O)ONc1ccc(NC=C2C(=O)N(C)C(=O)N(C)C2=O)cc1, CCOc1ccc(N2C(=O)C3C(C(C)=O)=NN(c4ccccc4Cl)C3C2=O)cc1 (stereo not drawn) is lower in “% Inhibition @ 10 uM” value: 8.6% for the first, -0.0619% for the second.

Going from Fc1ccccc1CSCc1nc2ccccc2[nH]1 to O=C(COc1ccccc1)NC(Cc1c[nH]c2ccccc12)C(=O)O (stereo not drawn), the “% Inhibition @ 10 uM” value rises from -4.6% to 10.2%.

First: O=C(Nc1cnc2ccccc2c1O)N1CCC(Cc2ccccc2)CC1
Second: O=C(Nc1cnn(Cc2ccccc2)c1)C1CCCC1
The “% Inhibition @ 10 uM” value of the first is higher: 5.43% for the first, -1.78% for the second.

First: Cc1cc(/C=C2/SC(=O)N(C(C)C)C2=O)c(C)n1-c1ccncc1
Second: Cc1cccc(C)c1-n1c(C)cc(/C=C2\NC(=O)NC2=O)c1C
The “% Inhibition @ 10 uM” value of the first is lower: -0.68% for the first, 4.83% for the second.

First: CCCC(=O)NCCc1nc2ccccc2n1CC(C)C
Second: CCCOc1ccc(C(=O)CCNC(C(=O)O)C(C)C)cc1 (stereo not drawn)
The “% Inhibition @ 10 uM” value of the first is lower: 0.121% for the first, 2.8% for the second.

First: CCCc1nc(N)c(C#N)c(-c2ccccc2)c1CC
Second: CCCCc1nc(N)c(C#N)c(-c2ccccc2)c1CCC
The “% Inhibition @ 10 uM” value of the first is lower: -0.631% for the first, 97.8% for the second.

Compared with COc1ccccc1-c1c(C)c(CC(C)C)nc(N)c1C#N, Cc1c(CC(C)C)nc(N)c(C#N)c1-c1ccccc1 is higher in “% Inhibition @ 10 uM” value: 0.5% for the first, 99.3% for the second.

Going from CCCCCc1nc(N)c(C#N)c(-c2ccccc2)c1CCCC to CCOC(=O)c1c(C)nc(S)c(C#N)c1-c1ccccc1, the “% Inhibition @ 10 uM” value rises from -5.9% to 57.1%.

Compared with Cc1c(CC(C)C)nc(N)c(C#N)c1-c1ccc(F)cc1, CC(=O)c1c(C)nc(S)c(C#N)c1-c1ccc(Cl)cc1 is higher in “% Inhibition @ 10 uM” value: 2.92% for the first, 33.7% for the second.

First: CCOC(=O)c1c(C)nc(C)c(C(=O)OCC)c1-c1ccccc1
Second: CCOC(=O)c1c(C)nc(C)c(C(=O)OCC)c1-c1ccc(OC)cc1
The “% Inhibition @ 10 uM” value of the first is higher: 1.57% for the first, -1.96% for the second.

Compared with CCOC(=O)c1c(C)nc(S)c(C#N)c1-c1ccc(OC)cc1, CC(=O)c1c(C)nc(S)c(C#N)c1-c1ccccc1 is lower in “% Inhibition @ 10 uM” value: 52.9% for the first, 39.2% for the second.

Compared with Cc1nc(S)c(C#N)c(C)c1C(=O)Nc1ccccc1, CCc1c(C#N)c(S)nc(C)c1C(=O)Nc1ccccc1 is higher in “% Inhibition @ 10 uM” value: 2.01% for the first, 55% for the second.

Compared with Cc1ccc(OCCNC(=O)Cn2cnc3c(=O)n(C)c(=O)n(C)c32)cc1C, Cc1ccc(-n2nc(C)c3c(C)c(CCC(=O)NCC4CCCO4)c(C)nc32)cc1 (stereo not drawn) is higher in “% Inhibition @ 10 uM” value: -9.26% for the first, 0.953% for the second.

Compared with COc1cc(C2NCCc3c2[nH]c2ccccc32)ccc1OC(C)C (stereo not drawn), COc1ccccc1NC(=O)c1cc(OC)c(OC)c(OC)c1 is lower in “% Inhibition @ 10 uM” value: 1.02% for the first, -5.67% for the second.

Compared with O=C(CNS(=O)(=O)c1ccc(Br)s1)N1CC=C(c2ccccc2)CC1, CC(C(=O)O)c1cc(C(=O)c2ccccc2)sc1-c1ccccc1 (stereo not drawn) is higher in “% Inhibition @ 10 uM” value: 3.27% for the first, 6.08% for the second.

Compared with O=C(NC1CCCC1)c1ccc(Cl)c([N+](=O)[O-])c1, CC(NC(=O)c1cccs1)c1cc2c(cc1Cl)OCCCO2 (stereo not drawn) is higher in “% Inhibition @ 10 uM” value: -4.91% for the first, -1.28% for the second.

Compared with Cc1cc(-c2ccc(O)cc2)nc2ccc3ccccc3c12, Cc1cc(-c2ccc(N)cc2)nc2ccc3ccccc3c12 is higher in “% Inhibition @ 10 uM” value: -1.97% for the first, 52.7% for the second.

Compared with OC1CCCN(Cc2ccc(OC(F)(F)F)cc2)C1 (stereo not drawn), COC(=O)C1=NNC2C(=O)N(Cc3ccccc3)C(=O)C12 (stereo not drawn) is lower in “% Inhibition @ 10 uM” value: 1.62% for the first, -0.13% for the second.

Compared with CCc1nnc(NC(=O)CSc2nc(N)nc(SC)c2C#N)s1, CCc1nnc(NC(=O)CSc2nc(-c3cccs3)cc(C(F)(F)F)c2C#N)s1 is higher in “% Inhibition @ 10 uM” value: -1.68% for the first, 9.42% for the second.

First: CC(C)CCOc1ccc(C(=O)CCNC(CC(C)C)C(=O)O)cc1 (stereo not drawn)
Second: CC(C)Oc1ccc(C(=O)CCNC(C(=O)O)C(C)C)cc1 (stereo not drawn)
The “% Inhibition @ 10 uM” value of the first is lower: 30.1% for the first, 59.7% for the second.

Going from CCCOc1ccc(C(=O)CCNC(Cc2c[nH]c3ccccc23)C(=O)O)cc1 (stereo not drawn) to CCOc1ccc(C(=O)CCNC(CC(=O)O)C(=O)O)cc1 (stereo not drawn), the “% Inhibition @ 10 uM” value falls from 81.9% to 42.3%.

Compared with CC[C@H](C)[C@H](NC(=O)Cc1ccncc1)C(=O)N[C@@H](CCc1ccccc1)C(=O)CO, CCOc1ccc(C(=O)CCNC(C(=O)O)C(C)CC)cc1 (stereo not drawn) is higher in “% Inhibition @ 10 uM” value: -4.17% for the first, 71% for the second.

First: CCN(C(=O)c1ccco1)c1nc(-c2ccccc2)cs1
Second: CCCN(C(=O)c1ccco1)c1nc(-c2cccc(Cl)c2)cs1
The “% Inhibition @ 10 uM” value of the first is higher: 72.9% for the first, 11.9% for the second.

Compared with Cc1cc(C)c(S(=O)(=O)N2CCCc3ccccc32)c(C)c1, COC(=O)c1cc2c(C)nn(-c3ccccc3)c2s1 is higher in “% Inhibition @ 10 uM” value: 1.83% for the first, 4.7% for the second.

First: CCOc1ccc(/C=C2/C=C(c3ccc(C)cc3)OC2=O)cc1OC
Second: O=C1C(Sc2ccccc2)=C(O)c2cccc3cccc1c23
The “% Inhibition @ 10 uM” value of the first is lower: 1.84% for the first, 68.7% for the second.

Going from O=C1NC(=O)c2cccc3cccc1c23 to Cc1nn(-c2ccccc2)c2sc(C(N)=O)cc12, the “% Inhibition @ 10 uM” value rises from -4.51% to 6.83%.

First: CCC(C)C(NCCC(=O)c1ccc(Br)cc1)C(=O)O (stereo not drawn)
Second: COc1ccc(C(=O)CCNC(C)C(=O)O)cc1 (stereo not drawn)
The “% Inhibition @ 10 uM” value of the first is lower: -7.23% for the first, 5.85% for the second.

Compared with CCC(Oc1ccccc1)C(=O)Nc1ncccc1Cl (stereo not drawn), COc1ccccc1NC(=O)/C=C\C(=O)O is higher in “% Inhibition @ 10 uM” value: -3.75% for the first, 1.63% for the second.

First: CCCN(CCC)CCNC(=O)c1cn(C)c(=O)c2cc(OC)c(OC)cc12
Second: Cc1nn(-c2ccccc2)c2sc(-c3nnc(S)o3)cc12
The “% Inhibition @ 10 uM” value of the first is lower: -2.49% for the first, 64.9% for the second.
